Inconclusive results are not listed. The source made the active and inactive calls. Calls follow the shape of the dose curve; as a rule, active = well fitted inhibition curve with a large enough effect; inconclusive = small, poorly fitted or top-dose-only effect; inactive = flat fitted curve, though single readings scatter.
Assays:
[1] = target: Glutathione peroxidase 1 (Homo sapiens) (UniProt P07203); assay: Primary qHTS Assay for Inhibitors of Recombinant Selenoprotein Glutathione Peroxidase 1 (GPX1) (AID 1845191); also: nearly all actives have a fitted effect of over 65% in size
Glutathione peroxidase 1 (Homo sapiens), sequence (P07203 whole entry, looked up): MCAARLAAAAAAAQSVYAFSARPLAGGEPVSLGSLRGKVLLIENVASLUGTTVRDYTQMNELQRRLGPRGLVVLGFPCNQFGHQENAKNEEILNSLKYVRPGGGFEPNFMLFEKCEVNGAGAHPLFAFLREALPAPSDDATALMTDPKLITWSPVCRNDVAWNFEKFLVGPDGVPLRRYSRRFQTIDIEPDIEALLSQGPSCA
In short: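 Recombinant GPX1 (10 nM final) was preincubated with compound for 30 min at room temperature, then reacted with 1 mM GSH, 0.5 mM CHP, 0.5 mM NADPH and 100 nM glutathione reductase; NADPH fluorescence (340/450 nm) was read at 0 and 15 min.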

[2] = target: Phospholipid hydroperoxide glutathione peroxidase GPX4 (Homo sapiens) (UniProt P36969); assay: Primary qHTS Assay for Inhibitors of Recombinant Selenoprotein Glutathione Peroxidase 4 (GPX4) (AID 1845192); also: nearly all actives have a fitted effect of over 65% in size; as to activity change, negative = inhibition: series mostly up to about 50 µM; % is scaled to controls: 0 for no effect and ±100 for the full control effect
Phospholipid hydroperoxide glutathione peroxidase GPX4 (Homo sapiens), sequence (P36969 whole entry, looked up): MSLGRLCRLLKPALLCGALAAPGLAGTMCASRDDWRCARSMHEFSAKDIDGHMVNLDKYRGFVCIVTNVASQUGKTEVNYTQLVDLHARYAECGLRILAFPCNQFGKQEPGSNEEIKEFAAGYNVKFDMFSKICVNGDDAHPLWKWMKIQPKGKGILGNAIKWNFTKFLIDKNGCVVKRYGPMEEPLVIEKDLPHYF
In short: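 GR-coupled readout: 100 nM GR, 1 mM GSH, 0.5 mM NADPH; NADPH fluorescence (ex 340/em 450 nm) read at t=0 and after 15 min RT. GPX4 200 nM, preincubated 30 min with compound; substrate 0.5 mM CHP.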

[3] = target: Luciferin 4-monooxygenase (Photinus pyralis) (UniProt P08659); assay: Primary firefly luciferase (FLuc) qHTS assay for identification of artifact compounds. (AID 1845220); also: nearly all actives have a fitted effect of over 60% in size;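 as to activity change, negative = inhibition: series mostly up to about 54 µM; plate controls were DMSO vehicle for no effect and no enzyme for full effect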
In short: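 Reaction readout was CCD-imaged luminescence, taken 5 min after adding 10 nM purified firefly enzyme to compound-treated wells holding 10 uM luciferin and ATP in pH 7.6 buffer.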

C/C=C(\C)C(=O)O[C@@H](C)[C@H]1CC[C@]2(O)C3CCC4C[C@@H](OC5CC(OC)C(OC6CC(OC)C(OC7CC(OC)C(OC8OC(C)C(OC9OC(CO)C(O)C(O)C9O)C(OC)C8O)C(C)O7)C(C)O6)C(C)O5)CC[C@]4(C)C3[C@H](O)[C@@H](O)[C@]12C (stereo partly specified)
inactive: outcome [1] inactive [at 9.52 µM] | activity change, negative = inhibition [2] -0.387% [at 9.73 µM] | outcome [3] inactive [at 11.6 µM]

COC(=O)C[C@@H]1C(C(=O)O)=CO[C@@H](O[C@@H]2O[C@H](CO)[C@@H](O)[C@H](O)[C@H]2O)/C1=C\COC(=O)/C=C\c1ccccc1
inactive: Potency [1] | Potency [2] | Potency [3]

CC(=O)OC[C@@]12[C@H](O)C[C@@H](C)[C@]3(C[C@@H](c4ccoc4)OC3=O)[C@H]1C[C@H](O)C[C@]21CO1
inactive: Potency [1] | Potency [2] | Potency [3]

C=C1CC23CCC4[C@@](C)(CCC[C@@]4(C)C(=O)O)C2CCC1C3 (stereo partly specified)
inactive: Potency [1] | Potency [2] | Potency [3]

O=c1c2ccccc2nc2n1CCC2O (stereo unspecified)
inactive: Potency [1] | Potency [2] | Potency [3]

COc1ccc([C@@H]2N[C@H](C(=O)O)Cc3c2[nH]c2ccccc32)cc1CN1CCN(c2ccccc2F)CC1
inactive: Potency [1] | Potency [2] | Potency [3]

C=C(C)[C@@H](C)[C@H]1O[C@]23C[C@]4(CO2)C(CCC2[C@@]5(C)CC[C@H](O[C@@H]6OC[C@H](O)[C@H](O[C@@H]7O[C@H](CO)[C@@H](O)[C@H](O)[C@H]7O)[C@H]6O[C@@H]6O[C@@H](CO)[C@H](O)[C@H]6O)C(C)(C)C5CC[C@]24C)C3[C@@](C)(O)[C@@H]1OC(C)=O (stereo partly specified)
inactive: Potency [1] | Potency [2] | activity change, negative = inhibition [3] 4.34% [at 11.6 µM]
